Each structure is given as a SMILES string. Activity calls are given as the source filed them.

The test can be described thus: fission yeast growth modulation, primary screen, strain 972, OD600, 24 h, no modulator (AID 1090).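 Also: basal condition with compound alone and no growth modifier present; test concentration not given here.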 As to conditions: S. pombe 972 growth, higher = more signal, called active from +8 up or from −8 down.
As to `COC(=O)C(CC#Cc1ccc2c(c1)[C@]1(C(=O)N2)[C@H](c2ccccc2OCCO)N2[C@H](c3ccccc3)[C@H](c3ccccc3)OC(=O)[C@H]2[C@@H]1C(=O)N1CCN(c2ncccn2)CC1)C(=O)OC`, the z-score was 1.28 (inactive).
As for `COC(=O)[C@@]1(Cc2ccc(F)cc2)[C@H]2c3cc(C(=O)N(C)C)n(Cc4ccc(C(F)(F)F)nc4)c3C[C@H]2CN1C(=O)c1ccccc1`, the figure is 0.909 (inactive); as for `COCCCNC(=O)[C@]1(Cc2ccccc2CN=[N+]=[N-])N=C(c2ccc(OCCCO)cc2)O[C@@H]1c1ccccc1N=[N+]=[N-]`, 1.07 (inactive); as for `[N-]=[N+]=Nc1ccccc1C[C@]1(C(N)=O)COC(c2ccc(OCCCO)cc2)=N1`, -0.846 (inactive).
As for `COc1cc(Cc2cc3c(c(-c4ccccc4)n2)[Si](C(C)C)(C(C)C)OC3)cc(OC)c1OC`, the figure is -0.949 (inactive); as for `COC(=O)C[C@H]1O[C@]2(C(=O)N(C)c3ccccc32)[C@@H](C)[C@@H]1[Si](C)(C)c1ccccc1`, -5.37 (inactive); as for `C=CC[C@H](O)c1ccc(O)c(F)c1`, -0.722 (inactive).
As for `COc1ccc(CCNC(=O)[C@@H]2c3ccccc3C(=O)N(C(C)C)[C@H]2c2ccc(CO)cc2)cc1`, the z-score is -0.264 (inactive).
Under `COC(=O)[C@@]1(Cc2ccc(F)cc2)[C@H]2c3cc(C(=O)N(C)C)n(CCF)c3C[C@H]2CN1C(=O)c1ccccc1` stands 0.287 (inactive); under `Cc1ccc(N2C(=O)c3ccccc3[C@@H](C(=O)NCCN3CCOCC3)[C@@H]2c2ccc(CO)cc2)nc1`, -0.33 (inactive).
Under `O=C/C=C/c1ccc(-c2ccccc2)cc1` stands -19.9 (active); under `CC[C@@H](O[Si](C#C[Si](C(C)C)(C(C)C)C(C)C)(C(C)C)C(C)C)c1cn([C@H](C)c2ccccc2)nn1`, 0.0803 (inactive); under `CCOC(=O)C1=CCC(c2cccn2C(=O)OC(C)(C)C)N(S(=O)(=O)c2ccc(C)cc2)C1` (stereo not given), 0.69 (inactive).
Under `CC[C@@H]1C=C(C(=O)O)[C@H](c2cccc(Cl)c2)N1S(=O)(=O)c1ccc(C)cc1` stands -0.874 (inactive).
For `O=C1O[C@H](c2ccccc2)[C@H](c2ccccc2)N2[C@H]1[C@@H](C(=O)O)[C@]1(C(=O)Nc3ccccc31)[C@H]2c1ccc(OCCO)cc1`, the z-score was 0.414 (inactive).
As for `COc1ccc(NN2C(C(O)c3ccc(F)cc3)C=CC3C(=O)N(C4CCCCC4)C(=O)C32)cc1` (stereo not given), the figure is 1.09 (inactive).
Take `C=CCNC(=O)[C@@H]1[C@H]2C(=O)O[C@H](c3ccccc3)[C@H](c3ccccc3)N2[C@H](c2ccc(OCCO)cc2)[C@@]12C(=O)Nc1ccc(C#CCNC(N)=O)cc12`: the z-score is -0.279 (inactive).
Under `CCCCN1CC=CC23O[C@@H]4C=CCCOC(=O)C4[C@H]2C(=O)N(CCO)[C@@H]3C1=O` (stereo not given in full) stands -0.492 (inactive).
Consider `CN1C(=O)C2C=CC(C(O)c3ccc([N+](=O)[O-])cc3)N(Nc3ccccc3)C2C1=O` (stereo not given), for which the z-score was -0.184 (inactive).
Regarding `CC(C)[Si]1(C(C)C)OCc2cc(-c3ccc(-c4ccc(Cl)c(Cl)c4)o3)nc(-c3ccc(Oc4ccccc4)cc3)c21`, the z-score was -0.504 (inactive).
As for `C=C1C(=O)C=C2CN(C(=O)c3ccccc3)[C@@](Cc3ccc(F)cc3)(C(=O)OC)[C@@H]12`, the figure is -15.9 (active); as for `CN(C)C(=O)[C@]1(CCS(=O)(=O)c2ccccc2)N=C(c2ccc(OCCCO)cc2)O[C@@H]1c1ccccc1CN=[N+]=[N-]`, 0.349 (inactive).
Under `CN1C2C=C(c3ccc(CO)cc3)C(C3C(=O)N(C(N)=O)C(=O)C32)C1C1CC1` (stereo not given) stands -0.257 (inactive).
Under `CCCNC(=O)[C@@]1(Sc2ccc(C)cc2)CC(=O)N(Cc2cc(C(F)(F)F)cc(C(F)(F)F)c2)[C@@H]1c1ccc(CO)cc1` stands -1.16 (inactive); under `COCCOC(=O)N1C(=O)[C@@]2(c3cc(C#CC4(O)CCCCCC4)ccc31)[C@H](C(N)=O)[C@H]1C(=O)O[C@H](c3ccccc3)[C@H](c3ccccc3)N1[C@@H]2c1ccc(OCCO)cc1`, -0.0624 (inactive).
As for `CC(C)C[C@@H]1NC(=O)[C@@H]2C[C@H](C(=O)NCCCCCNC(=O)CS)[C@H](c3ccc(O)cc3)N2C1=O`, the z-score is 0.0046 (inactive).
Regarding `Cc1ccc(S(=O)(=O)N2[C@@H](c3ccccc3)C(C(=O)O)=CC[C@H]2c2ccc(F)cc2)cc1`, the z-score was 0.364 (inactive).
As for `CCCCCN1CC=CC23O[C@@H]4/C=C\CCCOC(=O)C4[C@H]2C(=O)N(CCO)[C@@H]3C1=O` (stereo not given in full), the figure is -1.15 (inactive); as for `C=C(C(=O)CC[C@@H](OC(=O)c1cccnc1)c1cccc(OCCO)c1)C(C)C`, -0.0738 (inactive); as for `O=C1C2C=CC(C(O)C3CC=CCC3)N(Nc3ccc([N+](=O)[O-])cc3)C2C(=O)N1c1ccccc1` (stereo not given), 0.531 (inactive).
Under `CCCCC(=C=CC[C@@H](O)c1ccccc1OCCO)C[C@@H](O)c1ccccn1` stands -0.314 (inactive); under `COC(=O)[C@]1(Cc2ccccc2CN=[N+]=[N-])N=C(c2ccc(OCCCO)cc2)O[C@@H]1c1ccccc1N=[N+]=[N-]`, -1.58 (inactive).
Under `COCCOC(=O)N1C(=O)[C@@]2(c3cc(C#CC4=CCCCC4)ccc31)[C@H](c1ccc(O)cc1)N1[C@H](c3ccccc3)[C@H](c3ccccc3)OC(=O)[C@H]1[C@@H]2C(=O)N1CCc2cc(OC)c(OC)cc2C1` stands 0.244 (inactive).
Regarding `O=C(c1ccccc1)N1Cc2ccccc2C[C@@]2(N=C(c3ccc(OCCCO)cc3)O[C@H]2c2ccccc2)C1=O`, the z-score is -10.3 (active).
As for `C=CC[C@]1(C(=O)NCCN2CCOCC2)N=C(c2ccc(OCCCO)cc2)O[C@H]1c1ccccc1`, the figure is -0.577 (inactive).
